Test results taken from PubChem BioAssay (Tox21).
Values joined by “and” are separate entries in the source; they are usually repeats but may differ in a detail not shown here. Equal entries are not always repeated. Inconclusive results are not listed. A structure can be active in one record and inactive in another. Active and inactive are the calls of the source. Unless noted, calls follow the shape of the dose curve; as a rule, active = well fitted curve in the direction sought with a large enough effect in the repeat runs; inconclusive = weak or mixed curves; inactive = no such curve, though single readings can be large; an effect the other way counts as inactive or inconclusive.

Key:
[1] = qHTS assay for small molecule agonists of the p53 signaling pathway (AID 651631; calls by dose curve; also: nearly all actives have a fitted effect of over 15% in size)
Procedure, shortened: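 Agonist mode screen using a stably integrated beta-lactamase gene under p53 response elements in HCT-116 cells. Compound exposure lasts 16 h at 37 °C; fluorescence intensity is measured following 2 h FRET substrate loading.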

[2] = qHTS assay for small molecule disruptors of the mitochondrial membrane potential - cell viability (AID 720634; calls by dose curve; also: nearly all actives have a fitted effect of over 20% in size; also: potency is read from the fitted curve at half-maximal effect)
Procedure, shortened: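 In this qHTS format, HepG2 cells plated overnight were pinned with compound, incubated 1 hr, and assayed for ATP luminescence with CellTiter-Glo after m-MPI dye addition.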

[3] = qHTS assay for small molecule disruptors of the mitochondrial membrane potential (AID 720635); also: potency is read from the fitted curve at half-maximal effect
Procedure, shortened: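 HepG2 cells exposed to compound 1 hr at 37C, then Mito-MPS dye 30 min. Ratio read of aggregate (540/590 nm) versus monomer (490/535 nm) fluorescence.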

[4] = qHTS assay to test for compound auto fluorescence at 590 nm (red) in HepG2 cells (AID 720674)
Procedure, shortened: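 Fluorescence at 590 nm emission following 540 nm excitation was recorded from HepG2 wells one hour after compound transfer, with DMSO-only wells as vehicle and Rose Bengal sodium equivalency as the scale.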

[5] = qHTS assay to test for compound auto fluorescence at 535 nm (green) in HepG2 cells (AID 720675)
[6] = qHTS assay to test for compound auto fluorescence at 460 nm (blue) in HEK293 cells (AID 720678)
Procedure, shortened: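 Blue read-out at excitation 405 nm and emission 460 nm follows overnight compound exposure of HEK293 cells at 37C in 5% CO2. Activity is given as auto fluorescence equivalency to triamterene.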

[7] = qHTS assay to test for compound auto fluorescence at 590 nm (red) in HEK293 cells (AID 720679)
Procedure, shortened: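 Red channel, Ex/Em 540/590nm; signal expressed as equivalency to Rose Bengal sodium. HEK293, 2,000 cells/well, 10% dialyzed FBS; 23 nL compound pinned after 4-5 hr attachment; overnight 37C/5% CO2 before reading.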

[8] = qHTS assay for small molecules that induce genotoxicity in human embryonic kidney cells expressing luciferase-tagged ATAD5 (AID 651632); also: nearly all actives have a fitted effect of over 15% in size
Procedure, shortened: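 Concentration-response screen for ATAD5 upregulation in HEK293T luciferase reporter cells; 16 hr treatment at 37C, then luminescence after 30 min with Amplite at room temperature.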

[9] = qHTS assay for small molecule agonists of the p53 signaling pathway - cell viability (AID 651633; calls by dose curve;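 also: p53RE-bla HCT reporter cells with a stable beta-lactamase p53 reporter; series mostly up to about 83 µM; nearly all actives have a fitted effect of over 30% in size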)
Procedure, shortened: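 p53RE-bla cells were treated with compound for 16 hours at 37 C. Cytotoxicity was then measured as CellTiter-Glo luminescence after 30 min at room temperature.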

[10] = qHTS assay for small molecules that induce genotoxicity in human embryonic kidney cells expressing luciferase-tagged ATAD5 - cell viability (AID 651634; calls by dose curve; also: nearly all actives have a fitted effect of over 25% in size)
Procedure, shortened: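 15.5 hr compound or vehicle exposure of HEK293T cells expressing luciferase-tagged ATAD5 at 37C; live-cell protease activity is read by fluorescence after 30 min of CellTiter-Fluor.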

Measured: Potency

C=CC(N)=O
not listed: [8] | [9] | [10]
inactive: all other assays above

CCCC1COC(Cn2cncn2)(c2ccc(Cl)cc2Cl)O1 (stereo not given)
not listed: [1] | [3]
inactive: all other assays above

CCOP(=S)(OCC)Oc1cnc2ccccc2n1
not listed: [2] | [3] | [9]
inactive: all other assays above

O=c1[nH]c(=O)[nH]c(=O)[nH]1
not listed: [1]
inactive: all other assays above

CCc1cccc(C)c1N(C(=O)CCl)C(C)COC (stereo not given)
not listed: [1]
inactive: all other assays above

Cn1cc(-c2ccccc2)c(=O)c(-c2cccc(C(F)(F)F)c2)c1
not listed: [1]
inactive: all other assays above

CCCCOC(=O)c1ccccc1C(=O)OCCCC
not listed: [1]
inactive: all other assays above

BrCCBr
not listed: [1]
inactive: all other assays above

c1ccc2c(c1)oc1ccccc12
not listed: [1]
inactive: all other assays above

C#CCN(C)[C@H](C)Cc1ccccc1
not listed: [1]
inactive: all other assays above

Nc1ccc(Oc2ccc(N)cc2)cc1
not listed: [9]
inactive: all other assays above

Cc1ccc([N+](=O)[O-])cc1C
47.7 µM (active) and inactive: [3]
not listed: [1]
inactive: all other assays above

CC(C)=C[C@@H]1[C@@H](C(=O)OCc2coc(Cc3ccccc3)c2)C1(C)C
active: [3] 23.7 µM
not listed: [1]
inactive: all other assays above

COC(=O)c1ccccc1N
not listed: [8]
inactive: all other assays above

Cc1cccc([N+](=O)[O-])c1
not listed: [1]
inactive: all other assays above

CC(C)C#N
not listed: [1]
inactive: all other assays above

O=C(NC(=O)c1c(F)cccc1F)Nc1cc(Cl)c(OC(F)(F)C(F)C(F)(F)F)cc1Cl (stereo not given)
active: [2] 6.68 µM and 7.7 µM | [3] 5.31 µM and 7.7 µM
not listed: [1]
inactive: all other assays above

Cc1ccc(N)cc1Cl
not listed: [1]
inactive: all other assays above

CC(C)(C)OOC(C)(C)C
not listed: [1]
inactive: all other assays above

[N-]=[N+]=[N-]
not listed: [1]
inactive: all other assays above

COC(=O)NS(=O)(=O)c1ccc(N)cc1
not listed: [1]
inactive: all other assays above

CN(C)N=O
not listed: [1]
inactive: all other assays above

Cc1ccc(N)cc1N
not listed: [1] | [3] | [6]
inactive: all other assays above

CCCN(CCC)c1c([N+](=O)[O-])cc(C(F)(F)F)cc1[N+](=O)[O-]
not listed: [1] | [3] | [9]
inactive: all other assays above

OCCN(CCO)CCO
inactive: [10] | [4] | [5] | [6] | [7]

CC(C)(C)C(O)(CCc1ccc(Cl)cc1)Cn1cncn1 (stereo not given)
not listed: [1] | [3]
inactive: all other assays above

COc1ccc2c3c1O[C@H]1[C@@H](O)C=C[C@H]4[C@@H](C2)N(C)CC[C@@]341
not listed: [1] | [3] | [9]
inactive: all other assays above

Cc1cc(Cl)ccc1O
active: [3] 42 µM and 54.5 µM
not listed: [1] | [9]
inactive: all other assays above
